PLCg1 inh: PLC-gamma1 (human) inhibition, primary screen; hit rate 0.84% among 370,000; P19174; inhibition, % at 12.2 µM; purified PLC-gamma1, fluorogenic substrate, fluorescence; in the data active means inhibition above about 9.5%
PLC-beta3 inh: inhibitors of human phospholipase C beta3; Q01970; Purified PLC-beta3, fluorogenic substrate, fluorescence; inhibition, % at 12.2 µM; hit rate 0.18% among 370,000; in the data active means inhibition above about 11%
ADAM10 inh: inhibitors of human ADAM10; inhibition, % at 7 µM; O14672; hit rate 0.62% among 370,000; recombinant ADAM10, EDANS/DABCYL FRET peptide cleavage, 3 h;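 active means inhibition above a per-campaign cutoff equal to the mean of compounds falling between control-based bounds plus 3 SD, cut at about 20% in these data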
KLK7 zymogen act: proKLK7 (human) activation, primary screen; P49862; purified proKLK7, EDANS-DABCYL substrate fluorescence; 100% is mature enzyme control, 0% vehicle; activation, % at 7 µM; hit rate 0.9% among 370,000; AID 652039;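 active means activation above the mean of all tested compounds plus 3 SD, computed per campaign excluding outliers beyond control limits, cut at about 13% in these data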
Target sequence (P49862 whole entry, looked up): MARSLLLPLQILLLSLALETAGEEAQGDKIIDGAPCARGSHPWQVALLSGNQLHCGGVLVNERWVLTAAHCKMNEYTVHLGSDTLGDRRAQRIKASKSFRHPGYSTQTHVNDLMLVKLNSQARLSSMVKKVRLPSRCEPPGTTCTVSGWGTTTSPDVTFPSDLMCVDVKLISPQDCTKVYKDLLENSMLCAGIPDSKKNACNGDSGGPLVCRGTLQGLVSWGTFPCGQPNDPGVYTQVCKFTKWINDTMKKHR
ADAM17 inh: ADAM17 inhibition, QFRET primary screen. recombinant ADAM17, EDANS/DABCYL FRET peptide cleavage. inhibition, % at 6.95 µM. hit rate 0.83% among 370,000;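 active means inhibition above the mean of compounds lying between control limits plus 3 SD, set per campaign, cut at about 8.5% in these data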
ADAM10 counter: ADAM10 inhibition, counter-screen for ADAM17 exosite hits. shares compounds with ADAM17 inh. recombinant ADAM10, EDANS/DABCYL FRET peptide cleavage, 3 h. inhibition, % at 6.95 µM. hit rate 47% among 2,900. AID 743256;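 active means mean inhibition over the triplicate runs exceeds the activity threshold set in the earlier primary screen, cut at about 20% in these data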
ADAM17 confirm: human ADAM17 inhibition, confirmation | hit rate 65% among 2,900 | recombinant ADAM17, EDANS/DABCYL QFRET peptide cleavage | inhibition, % at 6.95 µM | AID 743257 | shares compounds with ADAM17 inh;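 active means mean inhibition across replicates above the hit cutoff set in the primary screen, cut at about 8.5% in these data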
Of the large screens only hits and unclear results are named; the others gave an inactive call (follow-up assays come after a bar, where shown). Hits are enriched below; roughly 2.9% of the tested compounds scored in any of these assays.

CC(C)(C)OC(=O)C[C@@H]1C/C=C\C[C@H](CC(=O)N[C@H](CO)Cc2ccccc2)C(=O)N2CCC[C@H]2COC1=O	ADAM17 inh 9.2 | ADAM10 counter inactive | ADAM17 confirm 11
c1ccc(-c2nnc(-c3c[nH]c4ccccc34)nc2-c2ccccc2)cc1	ADAM17 inh 8.7 | ADAM10 counter inactive | ADAM17 confirm 8.8
CCn1c(CNC(=O)c2ccco2)nnc1SCC(=O)Nc1cc(F)ccc1C	none
COc1ccc(OCc2nn3c(-c4ccco4)nnc3s2)cc1	none
Cc1cc(C)cc(NC(=O)N2CCNC(=O)C2CC(=O)Nc2cc(Cl)ccc2Cl)c1 (stereo not given)	none
O=C(C[C@H]1C[C@H](C(=O)N2CCOCC2)[C@@]2(CCC3CCCC3)c3[nH]c4cc(-c5ccco5)ccc4c3CCN2C1=O)NCCCn1ccnc1	none
O=S(=O)(c1ccc2nc(Cc3ccccc3)[nH]c2c1)N1CCOCC1	ADAM17 inh 8.8 | ADAM10 counter inactive | ADAM17 confirm inactive
COc1ccc(Cn2cc(COC(=O)NCCc3c[nH]c4ccccc34)nn2)cc1	none
Nc1[nH]c(C(=O)c2ccc(Br)cc2)c(-c2ccc(Cl)cc2[N+](=O)[O-])c1C(=O)NCCc1c[nH]c2ccccc12	ADAM17 inh 9.3 | ADAM10 counter inactive | ADAM17 confirm 14.2
COc1ccc(S(=O)(=O)NN(C)C)cc1N(C)S(=O)(=O)c1ccc(Cl)cc1	none
CCCNC(=O)C1(C)CCN1C(=O)c1ccccc1CCc1ccccc1 (stereo not given)	ADAM17 inh 8.8 | ADAM10 counter inactive | ADAM17 confirm inactive
CN(C)S(=O)(=O)c1ccc(Cl)c(NC(=O)COC(=O)CCC2CCCCC2)c1	ADAM17 inh 12.0 | ADAM10 counter 31.8 | ADAM17 confirm 16.8
CC1Cc2ccccc2N1C(=O)COC(=O)c1ccccc1NCCO (stereo not given)	none
CC1(C)CC(=O)C/C(=N\NC(=O)CCc2ccc(S(=O)(=O)N3CCOCC3)cc2)C1	none
CN(C)/C=N/c1ncnc2c1cnn2-c1ccc(C(F)(F)F)cn1	ADAM17 inh 9.2 | ADAM10 counter inactive | ADAM17 confirm inactive
Cc1c(NC(=O)C2CCCN(S(=O)(=O)c3c(C(C)C)cc(C(C)C)cc3C(C)C)C2)c(=O)n(-c2ccccc2)n1C (stereo not given)	none
COc1ccccc1Cc1c(-c2ccccc2)nc2c3ccccc3ccn12	none
CCN(CC)C(=O)CN1C(=O)C2CCCCN2C(=O)c2ccccc21 (stereo not given)	none
CCOc1cc(S(=O)(=O)n2cc(-c3ccc(F)cc3)c(N)n2)cc(OCC)c1OCC	ADAM17 inh 10.9 | ADAM10 counter 30.6 | ADAM17 confirm 17.5
O=C(CSc1cccc(C(F)(F)F)c1)NC(=O)c1ccccc1	ADAM17 inh 8.7 | ADAM10 counter inactive | ADAM17 confirm inactive
CC(C)Nc1nc(NCCN2CCCC2)c2sc(-c3ccccc3)cc2n1	none
O=C(c1cn(Cc2ccccc2)nc1-c1ccc(Cl)cc1)N1CCN(c2ccccn2)CC1	ADAM17 inh 9.5 | ADAM10 counter inactive | ADAM17 confirm inactive
CC(C)N1Cc2nnn(Cc3ccc(F)cc3)c2-c2cc(F)ccc2S1(=O)=O	none
C[C@@H](NC(=O)c1nc[nH]c1C(=O)N[C@@H](Cc1ccccc1)C(=O)OC(C)(C)C)c1ccccc1	ADAM17 inh 10 | ADAM10 counter 33 | ADAM17 confirm 14
CCOC(=O)C1=C(c2ccccc2)NC(=S)NC1c1cc([N+](=O)[O-])ccc1OC (stereo not given)	ADAM17 inh 9.2 | ADAM10 counter inactive | ADAM17 confirm inactive
Cc1ccc(Cn2c(C(CO)Nc3nc(-c4ccc(Cl)c([N+](=O)[O-])c4)cs3)nc3ccccc32)cc1 (stereo not given)	ADAM17 inh 17 | ADAM10 counter inactive | ADAM17 confirm 9.7
COc1ccc(-c2csc(NC(=O)C3CC(=O)N(Cc4ccco4)C3)n2)cc1 (stereo not given)	none

High-throughput results deposited in PubChem BioAssay by The Scripps Research Institute Molecular Screening Center.
